# Assay outcomes as filed in PubChem BioAssay.
# BAZ2B inh = blocks human BAZ2B; Potency, µM (top dose mostly 114 µM), hits mostly inhibitors; 360,000 compounds, 4.4% hits; AlphaScreen BAZ2B-H3K14Ac peptide displacement; AID 504333; Q9UIF8; also: nearly all actives have a fitted effect of over 60% in size
#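 Complex of BAZ2B and biotin-H3K14Ac (50 nM apiece) forms over 30 min at RT, then faces library compounds up to 110 uM for another 30 min; AlphaScreen beads added, 20 min dark incubation, luminescence read.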
# 12-LOX inh = ALOX12 (human) lipoxygenase inhibition. purified 12hLO, xylenol orange hydroperoxide absorbance. Potency, µM (titrated, usually from 108 µM), usual class: inhibitors. AID 1671190. 580,000 compounds, 1.1% hits. P18054
#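 Purified human 12hLO (150 nM final) in 25 mM Hepes, 0.01% Triton X-100, pH 7.0 was preincubated 15 min at room temperature with compound. Then 40 uM arachidonic acid was added, 30 min. Hydroperoxide was read by Fe-XO absorbance ratio 573/405 nm.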
# HP1b chromo inh = inhibitors of HP1-beta chromodomain binding to methylated histone tails. AlphaScreen HP1-beta / biotin-H3K9me3 peptide binding. 390,000 compounds, 0.56% hits. P83916. Potency, µM (titrated, usually from 114 µM), usual class: inhibitors; also: nearly all actives have a fitted effect of over 70% in size
#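 HP1-beta protein (50 nM final) preincubated 30 min at room temperature with biotinylated H3(1-18)K9me3 peptide (50 nM) in PBS pH 7.4, 0.01% Tween-20, then compound added for 30 min. AlphaScreen streptavidin donor/nickel chelate acceptor beads (10 ug/mL final), 30 min dark, luminescence read.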
# JMJD2A Tudor inh = JMJD2A Tudor domain (human) inhibition. O75164. AlphaScreen JMJD2A-Tudor / H3K4me3 peptide binding. Potency, µM (top dose mostly 114 µM), hits mostly inhibitors. 390,000 compounds, 4.4% hits; also: nearly all actives have a fitted effect of over 50% in size
# Target sequence (O75164 whole entry, looked up, the tested form may be a part): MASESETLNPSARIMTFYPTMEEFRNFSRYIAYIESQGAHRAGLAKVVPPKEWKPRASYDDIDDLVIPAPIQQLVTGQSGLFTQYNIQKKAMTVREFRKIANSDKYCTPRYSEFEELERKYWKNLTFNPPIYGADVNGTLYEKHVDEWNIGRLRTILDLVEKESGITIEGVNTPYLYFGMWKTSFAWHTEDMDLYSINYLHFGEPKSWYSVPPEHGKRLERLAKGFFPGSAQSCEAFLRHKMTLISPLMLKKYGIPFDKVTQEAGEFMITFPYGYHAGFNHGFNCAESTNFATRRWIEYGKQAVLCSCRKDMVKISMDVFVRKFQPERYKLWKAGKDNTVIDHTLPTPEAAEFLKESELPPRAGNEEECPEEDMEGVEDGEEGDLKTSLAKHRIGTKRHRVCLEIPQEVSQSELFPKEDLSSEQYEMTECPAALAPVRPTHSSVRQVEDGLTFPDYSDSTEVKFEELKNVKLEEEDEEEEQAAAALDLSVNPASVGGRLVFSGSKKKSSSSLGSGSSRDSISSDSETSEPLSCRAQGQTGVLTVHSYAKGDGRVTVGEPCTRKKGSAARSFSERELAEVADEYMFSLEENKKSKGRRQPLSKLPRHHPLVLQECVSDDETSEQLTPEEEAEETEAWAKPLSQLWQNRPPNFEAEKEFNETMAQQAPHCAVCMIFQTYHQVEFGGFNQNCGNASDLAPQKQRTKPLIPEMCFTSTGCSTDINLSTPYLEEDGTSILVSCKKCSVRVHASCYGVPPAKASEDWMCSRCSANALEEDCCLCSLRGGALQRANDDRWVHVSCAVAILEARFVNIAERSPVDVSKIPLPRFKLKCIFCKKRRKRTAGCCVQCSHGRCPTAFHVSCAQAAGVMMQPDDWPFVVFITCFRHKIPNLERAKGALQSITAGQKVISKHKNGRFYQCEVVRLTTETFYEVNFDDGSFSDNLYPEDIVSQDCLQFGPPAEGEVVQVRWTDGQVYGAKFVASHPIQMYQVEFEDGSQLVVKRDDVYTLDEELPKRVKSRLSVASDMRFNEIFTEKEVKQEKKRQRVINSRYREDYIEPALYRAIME
# G9a block = blocks human histone lysine methyltransferase G9a. Potency, µM (doses to about 102 µM), most hits filed as inhibitors. Q96KQ7. 350,000 compounds, 8.8% hits. G9a H3K9 monomethylation, AlphaScreen, 2 h; also: nearly all actives have a fitted effect of over 75% in size
#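 G9a (20 nM) was preincubated 15 min with compound, then reacted 2 h at room temperature with 500 nM biotin-H3K9 peptide and 20 µM SAM. Monomethyl-H3K9 detected by AlphaScreen using anti-H3K9me1 antibody.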
# PLK1 PBD block = PLK1 (human) polo-box domain binding inhibition; P53350; Plk1 PBD binding of FITC phosphopeptide, fluorescence polarization; Potency, µM, most hits filed as inhibitors; 360,000 compounds, 2.8% hits; also: series mostly up to about 57 µM; nearly all actives have a fitted effect of over 65% in size
# A number is an active result; . = inactive; ? = inconclusive; / = not tested or not shown; [ ] = dose if it differs, or a comment. Only some compounds are listed: those with a hit (about 9% of all), similar ones and a draw of the others. Calls follow the shape of the dose curve; as a rule, active = well fitted curve in the direction sought with a large enough effect; inconclusive = small, poorly fitted or top-dose-only effect, or another doubt; inactive = no such curve, though single readings can be large; an effect the other way counts as inactive or inconclusive.
SMILES,BAZ2B inh,12-LOX inh,HP1b chromo inh,JMJD2A Tudor inh,G9a block,PLK1 PBD block
Cn1c(CCNC(=O)c2ccc(Cl)cc2)n[nH]c1=S,.,.,.,10µM,.[12.7 µM],.
O=S(=O)(c1ccc2[nH]c3c(c2c1)CCCC3)N1CCCCC1,25.1µM,.,.,.,/,.
CC(C)c1ccc(N(C(=O)c2csnn2)C(C(=O)NC(C)(C)C)c2ccncc2)cc1 (centres undefined),.,.,.,.,.,.
Nc1n[nH]c(N)c1N=Nc1cccc(F)c1,40µM,.,.,?,?,.
COc1ccc2c(c1)C(C)=CC(C)(C)N2C(=O)Nc1cccc(Cl)c1,/,40µM,/,/,/,/
Cc1ccc(C(C)(C)C)c(OCCN2CCCC2)c1,50µM,?,.,4µM,3.5µM,.
CCn1nccc1C(=O)NCc1cc(C)cc2c(C)c(-c3ccccc3)[nH]c12,/,.,/,/,/,/
Cc1ccc(NC(=S)N=Nc2c(O)[nH]c3ccccc23)cc1,/,.,.,.,.,.
CC(C)N(N=Nc1ccc([N+](=O)[O-])cc1)C(C)C,.,.,.,.,.,.
Cc1cc(Br)c(NC(=O)CN(C)CCOc2ccccc2)c(Br)c1,.,.,.,.,.,.
C/C(=N\NC(=O)c1ccc(CN2CCc3ccccc3C2)cc1)c1ccccc1O,2.8µM,.,.,?,.,.
COc1ccc2c(c1)N(C)/C(=C/c1cccc[n+]1C)S2,?,?,.,?,35µM,.
O=C(O)c1ccccc1C(=O)c1ccc(-c2ccccc2)cc1,.,.,.,.,.[2.33 µM],.
Cc1cc(C)n(-c2nnc3c4ccccc4n(C)c3n2)n1,11µM,?,.,79µM,.,.
CN(Cc1ccccc1)C(=O)C1CCC(CNS(=O)(=O)c2cccc3cccnc23)CC1 (centres undefined),.,.,.,.,.,.
COC(=O)c1sc2nc(C)nc(SCC(=O)Nc3sccc3C(N)=O)c2c1C,.,.,.,.,.[12.7 µM],.
CN(C)CCCN1C(=O)c2cc3ccccc3cc2C1=O,.,.,.,.,.,.
O=C(Nc1cc(C(F)(F)F)ccc1N1CCOCC1)c1c(F)c(F)c(F)c(F)c1F,.,.,.,.[11.4 µM],.,30µM
Cc1ccc(Cl)cc1-c1ccc(C=Nc2ccc(N3CCOCC3)cc2)o1,28.2µM,?,?,35.5µM,?,.
O=C(CCC(=O)c1ccc(Cl)cc1)OCC(=O)c1ccccc1,.,.,.,.,.[0.501 µM],.
COc1ccc(NC(=O)Cn2nnc(-c3ccccc3NC(=O)c3ccco3)n2)cc1,.,.,.,.,?,.
Cc1cc2nc3n(c(=O)c2n1CC(=O)NCc1ccc(Cl)cc1)CCCCC3,/,.,/,/,/,/
Cc1cccc(N2C(=O)c3cccc4c(N5CCCCC5)c([N+](=O)[O-])cc(c34)C2=O)c1C,?,.,?,?,.,.
COc1cc(OC)cc(C(=O)NNC(=S)NC(=O)c2cccnc2)c1,.,?,.,.,28µM,.
CC(=O)c1ccccc1O,/,.,/,/,/,/
SMILES,BAZ2B inh,12-LOX inh,HP1b chromo inh,JMJD2A Tudor inh,G9a block,PLK1 PBD block
N/C(=N\OC(=O)c1ccc([N+](=O)[O-])cc1)c1cccnc1,.,.,.,.,?,.
COC(=O)c1sc(NC(=S)NC(=O)c2ccccc2)nc1C,.,.,.,.,.,.
CCOC(=O)C1(C)/C(=N/Nc2ccccc2Cl)C(=O)C(=O)N1c1ccccc1 (centres undefined),50µM,?,?,40µM,3.5µM,?
COc1ccc(Cn2c(=O)c3cccnc3n(Cc3cccc(OC)c3)c2=O)cc1,.,.,.,.,.,/
CN1C(=O)c2ccccc2C(C(=O)O)C1c1cccc(F)c1 (centres undefined),.,.,.,.[11.4 µM],.,30µM
Cc1noc(-c2ccco2)c1C(=O)NCc1cccc2ccccc12,/,.,/,/,/,/
CCOc1cccc(C2/C(=C(/O)c3ccc4c(c3)CC(C)O4)C(=O)C(=O)N2Cc2ccncc2)c1 (centres undefined),.,.,.,22µM,/,.
CC1CCCN(C(=O)COC(=O)CNS(=O)(=O)c2ccc3ccccc3c2)C1 (centres undefined),.,.,.,.,7.1µM,.
COc1ccc(N=c2cc(-c3ccc(O)cc3)oc3ccccc23)cc1,45µM,?,?,35µM,?,.
CSc1ccc(C2CC(=O)Nc3c2c(=O)n(C)c(=O)n3C)cc1 (centres undefined),.,.,.,.[11.4 µM],.,27µM
CC(=O)Nc1ccc(-c2sc(Nc3cccc4ccccc34)n[n+]2-c2ccccc2)cc1,?,?,.,.,45µM,.
O=C(NCc1ccco1)c1cc(-c2cccs2)nc2ccccc12,.,?,.,.,.,.
Cc1c(NCc2ccncc2)cccc1C(=O)O,.,?,.,.,?,.
Cn1c(=O)c(CCc2ccccc2)nc2cnc(N3CCOCC3)nc21,/,?,/,/,.[0.501 µM],/
Cc1ccc(-c2cc(Nc3ccccc3C(F)(F)F)nc(C)n2)cc1,/,15.8µM,/,/,/,/
CCN(CC)S(=O)(=O)c1ccc(NC(=O)CNC2CCCCC2)cc1,79µM,?,?,5.6µM,25µM,.
O=C(O)C1CC(C(=O)O)SS1 (centres undefined),/,?,.,32µM,/,.
COC(=O)c1c(NC(=S)Nc2cc(OC)c(Cl)cc2OC)sc2c1CCCCC2,.,40µM,.,50µM,.,.
CCn1cc(C(=O)O)c(=O)c2cnc(N3CCN(C(=S)Nc4ccc(F)cc4)CC3)nc21,.,.,.,.,.,.
O=C(NCc1ccccc1CN1CCOCC1)c1ccc(-n2cccn2)cc1,/,.,.,.,/,.
Cc1cc(NC(=O)CSc2nc3sc4c(c3c(=O)n2C)CCCC4)no1,.,.,.,.,.,.
CC(=O)N1CC2(CC(c3ccccc3C(F)(F)F)=NO2)CN1c1ccc(Cl)cc1 (centres undefined),/,.,/,/,/,.
COc1cc(O)c(C(CC(=O)N2CCOCC2)c2ccc(N(C)C)cc2)c(OC)c1 (centres undefined),?,?,.,?,.[12.7 µM],.
Cc1ccc(NS(=O)(=O)c2cc(C(=O)NCc3cccnc3)ccc2C)cc1,.,.,.,.,?,.
CN(C)CCNc1ncnc2c1sc1nc(N3CCCC3)c3c(c12)CC(C)(C)OC3,?,.,.,?,?,.
O=C(Nc1nnc2n1CCS2)c1ccc(Br)o1,20µM,.,.,20µM,1.8µM,.
Cn1nccc1NC(=O)c1nccnc1C(=O)O,?,.,.,.,39.8µM,.
CCOC(=O)c1c(-c2ccc(C)o2)csc1NC(=O)CN1CCCCC1,?,.,.,.,40µM,.
Cc1ccc(S(=O)(=O)Nc2nnc(C(C)(C)C)s2)cc1,.,?,.,.,4.47µM,23.8µM
